Sampled rows, rich in hits. Any-hit rate of the full collection: about 1.1%.
TRPV1 ag: human TRPV1 agonism; Q8NER1; 320,000 compounds, 0.19% hits; activation, % at 8.33 µM; TRPV1-expressing cells, Fluo-8 calcium influx, agonist mode; in the data active = activation above about 80%; inconclusive = between about 30% and that limit; also: 0% is about no effect
Target sequence (Q8NER1 whole entry, looked up): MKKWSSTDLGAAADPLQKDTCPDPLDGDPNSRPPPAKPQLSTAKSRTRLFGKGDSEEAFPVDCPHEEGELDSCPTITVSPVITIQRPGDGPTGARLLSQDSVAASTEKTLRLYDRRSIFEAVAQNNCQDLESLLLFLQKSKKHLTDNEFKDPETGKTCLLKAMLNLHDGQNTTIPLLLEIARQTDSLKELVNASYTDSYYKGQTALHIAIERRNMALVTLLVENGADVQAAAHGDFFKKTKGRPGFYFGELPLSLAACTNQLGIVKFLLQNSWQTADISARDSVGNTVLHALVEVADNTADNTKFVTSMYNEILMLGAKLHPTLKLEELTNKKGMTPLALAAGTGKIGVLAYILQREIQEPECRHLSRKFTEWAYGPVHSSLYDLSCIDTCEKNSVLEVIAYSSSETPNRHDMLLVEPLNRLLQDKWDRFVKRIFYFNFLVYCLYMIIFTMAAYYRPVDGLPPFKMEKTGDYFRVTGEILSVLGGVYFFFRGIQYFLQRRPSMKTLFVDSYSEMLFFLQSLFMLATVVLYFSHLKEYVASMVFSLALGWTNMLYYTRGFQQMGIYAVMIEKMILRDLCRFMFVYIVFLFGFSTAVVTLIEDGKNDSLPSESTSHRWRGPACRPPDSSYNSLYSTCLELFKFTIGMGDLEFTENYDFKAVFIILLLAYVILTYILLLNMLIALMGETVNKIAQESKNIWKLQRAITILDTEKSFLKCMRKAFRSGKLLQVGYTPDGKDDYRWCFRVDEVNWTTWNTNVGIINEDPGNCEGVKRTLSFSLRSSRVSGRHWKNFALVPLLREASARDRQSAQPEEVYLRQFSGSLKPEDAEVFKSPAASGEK
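TRPV1-expressing cells were cultured overnight at 35.5C and loaded with Fluo-8 calcium dye for 40 to 90 min at room temperature. After a 10 s baseline, compound was added and calcium influx was read kinetically for 3 min (ex 480/em 520 nm).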
TRPV1 potentiator: enhances activation of the human vanilloid receptor TRPV1 | Q8NER1 | TRPV1-expressing cells, Fluo-8 calcium influx, capsaicin EC20 potentiation | potentiation, % at 8.33 µM | 320,000 compounds, 0.02% hits | AID 540277; in the data active = potentiation above about 80%; inconclusive = between about 30% and that limit; also: 0% is about no effect
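Cells expressing TRPV1 were dye-loaded with Fluo-8 and read kinetically: 10 s baseline, 3 min after compound (agonist portion), then 2 min after EC20 capsaicin (allosteric enhancer portion). Calcium-bound dye fluorescence at 480/520 nm.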
gsp antag: antagonists of gsp mutant (McCune-Albright syndrome). gsp-mutant cells, cAMP HTRF, 30 min. Potency, µM (doses to about 76.9 µM), for the others: at the top dose activity change, negative = inhibition, actives largely listed as inhibitors. 340,000 compounds, 0.4% hits. AID 624288; calls by dose curve; cell line not stated here;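 also: intracellular cAMP measured with PDE inhibitor Ro 20-1724 present during compound exposure; potency is read from the fitted curve at half-maximal effect; % is scaled to controls: 0 for no effect and ±100 for the full control effect; nearly all actives have a fitted effect of over 65% in size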
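Cells, 2000/well, grown 16–24 h in DMEM 10% FBS with 0.5 mg/ml G418, then compounds plus […] (300 uM addition stock), 30 min at 37C. cAMP read by HTRF (cAMP-d2 and anti-cAMP antibody-K in lysis buffer) after 30 min RT.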
gsp agonist: agonists of gsp mutant (McCune-Albright syndrome); gsp mutant cells, cAMP HTRF, 30 min; Potency, µM (titrated, usually from 76.9 µM), without a hit: at the highest dose activation (cAMP increase), usual class: activators; 340,000 compounds, 0.13% hits; AID 624287; active = well fitted activation curve with a large enough effect; inconclusive = small, poorly fitted or top-dose-only effect, or another doubt; inactive = no such curve, though single readings can be large or run the other way; cell line not stated here;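 also: phosphodiesterase inhibitor Ro 20-1724 added with compounds to block cAMP breakdown; potency is read from the fitted curve at half-maximal effect; nearly all actives have a fitted effect of over 60% in size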
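Cells in DMEM/10% FBS with G418 were pretreated with compounds in DMSO plus […] (300 uM stock) for 30 min at 37C. cAMP was measured by HTRF (cAMP-d2 plus anti-cAMP antibody-K) after 30 min at room temperature.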
RXFP1 antag: antagonists of human relaxin receptor RXFP1; HEK293-RXFP1, relaxin-stimulated cAMP HTRF, 30 min; stronger effect = lower value; 350,000 compounds, 0.59% hits; Q9HBX9; activity change, negative = inhibition, % at 57.5 µM;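 active = activity change of -60% or lower, but not beyond a set lower limit; inconclusive = change between -60% and -40%, or beyond the set limit; inactive = change above -40%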; also: % is scaled to controls: 0 for no effect and ±100 for the full control effect
RXFP1 ag: agonists of human relaxin receptor RXFP1; HEK293T-RXFP1 cAMP TR-FRET, 30 min; response scale: percent of porcine relaxin response, buffer zero; 370,000 compounds, 0.3% hits; Potency, µM (top dose mostly 57.5 µM), for inactives: top-dose activation, most hits filed as activators; active = well fitted activation curve with a large enough effect; inconclusive = small, poorly fitted or top-dose-only effect; also: potency is read from the fitted curve at half-maximal effect; % is scaled to controls: 0 for no effect and ±100 for the full control effect; nearly all actives have a fitted effect of over 60% in size
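Agonist response is measured as cAMP accumulation in an RXFP1-transfected HEK293T line under PDE4 inhibition. Values are scaled between buffer-only and 29 nM porcine relaxin, and EC50s come from standard Hill equation fits.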
* marks the source's active call; other numbers are inactive results; ? = inconclusive; nt = no result shown; [ ] = another dose, or the depositor's remark.

SMILES | TRPV1 ag | TRPV1 potentiator | gsp antag | gsp agonist | RXFP1 antag | RXFP1 ag
CCC1CCCCN1S(=O)(=O)c1ccc(C(=O)Nc2nnc(-c3cccs3)o2)cc1 (stereo not given) | 1 | -11 | ? | 5% | -73* | 1%
Cc1ccc(NC(=O)NNC(=O)c2cc3ccccc3cc2O)c(C)c1 | 4 | 2 | -3% | -21% | -4 | 2%
CC(C)(C)OC(=O)CNC(=O)c1[nH]cnc1C(=O)N[C@@H](Cc1ccccc1)C(=O)OC(C)(C)C | 82* | -20 | 10% | nt | nt | 0%
CCOC(=O)[C@H]1[C@H]2COc3ccc(Br)cc3[C@@H]2N2C(=O)c3cc(F)c(F)cc3NC(=O)[C@@]12C | 84* | ? | -11% | 14% | nt | 0%
CCn1c2ccccc2c2cc(/C=N/n3c(-c4cc(C)[nH]n4)n[nH]c3=S)ccc21 | nt | nt | 35µM* | -1%[15.4 µM] | -29 | -1%
O=C(Nc1ccc(Cl)c(Cl)c1)C1=Cc2ccccc2OC1 | 88* | 5 | -27% | 28% | -26 | -1%
CCOC(=O)C1=C(C)NC(C)=C(C(=O)OCCNC(=O)c2cccnc2)C1c1cccc([N+](=O)[O-])c1 (stereo not given) | 3 | -9 | -17% | -18% | nt | -1%
CCN(CC)C(=O)CSc1nc2ccc(NC(=O)CSc3nnc(COc4ccccc4C)n3C)cc2s1 | 4 | 1 | -27% | -13% | -13 | 2%
Cc1cc(C)c(C)c(S(=O)(=O)N2CCN(c3ncnc4ccccc34)CC2)c1C | ? | 1 | 35µM* | 0% | -19 | 3%
COc1ccccc1N1CCN(C(=O)c2ccc(C(C)(C)C)cc2)CC1 | ? | -17 | -8% | 27% | -24 | 0%
Cc1ccc(C(C)OC(=O)C2(C)CCC(C(=O)O)C2(C)C)cc1 (stereo not given) | nt | nt | nt | nt | -7 | nt
Cn1c(=O)c2c(ncn2CCC(=O)N/N=C/c2cccnc2)n(C)c1=O | 2 | -11 | 1% | 42%[15.4 µM] | 5 | 16µM*
COc1ccc(CCC(=O)NCc2ccc3c(c2)CCN3C(=O)c2cccc(C)c2)cc1 | nt | nt | nt | nt | -96* | 1%
CCOc1cc(-c2ccc(OC(=O)c3ccccc3F)cc2)cc(=O)c2c(C)oc(C)c12 | nt | nt | nt | nt | -97* | -2%
COC(=O)Cn1cc(S(=O)(=O)NCc2ccc(C)cc2)c2cc([N+](=O)[O-])ccc21 | 6 | 1 | -4% | ? | 5 | 3%
CC(=O)N(C(C)=O)N1C(=O)/C(=C/c2ccc(Cl)cc2)SC1=S | 1 | 7 | -6% | -15%[15.4 µM] | -109* | 1%
Cc1nc2ccccn2c1/C(O)=C1\C(=O)C(=O)N(CCN(C)C)C1c1cccnc1 (stereo not given) | -1 | 13 | 7% | ? | -9 | 3%
CC1(NC(=O)c2cc(Cl)nc3ccccc23)CCS(=O)(=O)C1 (stereo not given) | 0 | -7 | 6% | 9% | 1 | 2%
COc1cc2[nH]c(=O)n(CCCC(=O)N3CCN(c4cccc(C(F)(F)F)c4)CC3)c(=O)c2cc1OC | nt | nt | nt | nt | nt | -2%
CCn1c(C)cc(/C=C2/NC(=O)N(Cc3ccccc3F)C2=O)c1C | ? | -7 | -14% | ? | 1 | 0%
COc1ccc(C(=O)Nc2cc3c(cc2C(=O)c2ccccc2Cl)OCCO3)cc1 | nt | nt | nt | nt | nt | 2%
O=C(CCS(=O)(=O)c1ccc(Br)cc1)NC1CCCC1 | -2 | 5 | 10% | 4µM* | 7 | 1%
CC(=O)c1ccc(OCC(O)Cn2nnc3ccccc32)cc1 (stereo not given) | 1 | 6 | -23% | -2% | 3 | 3%
O=C(CCNS(=O)(=O)c1ccc(Br)cc1)NC1CCCCC1 | 15 | -10 | -3% | -5% | -5 | 2%
COc1cccc(CNc2ccc3[nH]c(=O)[nH]c3c2)c1OCc1ccccc1Cl | 22 | -7 | -22% | -3% | -75* | -1%
O=C(Cc1cccs1)Nc1cccc(-c2nnc(-c3ccco3)o2)c1 | ? | 89* | ? | 4% | 7 | -1%
O=C(Nc1ccc(Cl)cc1)c1ccc2snnc2c1 | 88* | -15 | 0% | -44% | 0 | 1%
O=c1c2ccccc2[nH]c(=S)n1CCN1CCc2ccccc2C1 | 27 | -12 | -11% | 16%[15.4 µM] | -75* | 0%
COc1ccc(F)cc1S(=O)(=O)NCCc1csc(-c2ccc(Cl)cc2)n1 | nt | nt | nt | nt | -9 | 3%
O=C(COC(=O)c1ccc2c(c1)OCCO2)NCc1ccc(Cl)cc1 | nt | nt | nt | ? | 2 | nt

Compound activity deposited in PubChem by National Center for Advancing Translational Sciences (NCATS).
